The sample as a whole holds a higher share of hits than the screen did.
Ba CapD inh = Bacillus anthracis CapD inhibitors, primary screen, biochemical, fluorescence intensity. hit rate 0.23% among 140,000. z-score (concentration not given with the values). purified CapD enzyme, fluorescence intensity read-out; stronger effect = lower value. CapD gamma-glutamyltranspeptidase (Bacillus anthracis Ames Ancestor); in the data active = z-score mostly below about -2.9, no sharp cut-off; inactive = mostly above about -1.9
* marks the source's active call; other numbers are inactive results; i = inactive.

SMILES	Ba CapD inh
CCOC(=O)C(C#N)=C1CCN(Cc2ccccc2)CC1	1.24
FC(F)Sc1nnc(-c2ccccc2)n1-c1ccccc1	0.19
Cc1cc(=O)n(Cc2ccccc2)[nH]1	-0.315
O=c1oc2ccccc2cc1-c1nc(-c2ccc3ccccc3c2)cs1	-0.695
CN(C)/C=C1\Cc2ccccc2C1=O	6.44
CC1=NN(c2ccc3c(S(=O)(=O)O)cc(S(=O)(=O)O)cc3c2)C(=O)C1	-6*
COc1ccc(-n2c(=O)cc(N3CCCC3)[nH]c2=O)cc1	-1.39
N#CC1=C(c2ccc(Cl)cc2)COC1=O	2.91
COc1cccc(-c2cc(C(F)(F)F)nc(-n3cccn3)n2)c1	-3.4*
COC(=O)COc1ccc2c(C)c(C)c(=O)oc2c1	0.58
COc1ccc(NC(=S)NC2CCCCC2)cc1	-1.4
N#CC1=C(N)NC(=S)C(C(N)=O)C1c1ccccc1 (centres undefined)	-4.49*
O=C(Nc1cccc(C(=O)c2ccccc2)c1)c1ccc([N+](=O)[O-])cc1	-0.51
CCc1ccc(-n2c(=S)sc3c(=O)[nH]c(SCC(=O)Nc4nccs4)nc32)cc1	0.14
O=C(O)c1ccc(C2Nc3ccccc3C3C=CCC32)cc1 (centres undefined)	-7.87*
CN1C(=O)/C(=C/c2ccc(I)o2)C(=O)NC1=S	-9.73*
CCOc1nc2ccc(C)cc2c(=O)o1	4.94
Cc1c(C)c(C)c(CSc2nnc(CC#N)n2C)c(C)c1C	0.505
CCOc1cc(-c2nc3sc4c(c3c(=O)[nH]2)CCCC4)ccc1OCCOc1cc(C)cc(CC)c1	0.235
O=C(/C=C/c1ccco1)C1CC1	-3.09
CCCC(CCC)C(=O)Nc1ccccc1	0.705
CCOC(=O)c1sc(COc2ccccc2OC)nc1C	-2.67*
O=C1OC/C(=C(/O)c2ccccc2)C1=O	-3.07
O=C(O)c1ccc2c(c1)C1C=CCC1C(c1cccc3ccccc13)N2 (centres undefined)	-0.62
CCC1(CC)OC(c2cccnc2)Nc2ccccc21 (centres undefined)	-0.48
SMILES	Ba CapD inh
Cc1ccccc1-n1nc2c(c1NC(=O)c1ccc(S(=O)(=O)N3CCCCC3)cc1)CS(=O)(=O)C2	-0.505
c1ccc(N2CCN(c3c4c(nc5nncn35)CCC4)CC2)cc1	2.53
C=CCN1CC[C@]23c4c5ccc(O)c4O[C@H]2C(=O)CC[C@@]3(O)[C@H]1C5	0.2
CCc1ccc(N2C(=O)c3sc4nnc(C)c(=O)n4c3C2=O)cc1	-2.12*
Cc1cc(C)n(C2=NCCN2S(C)(=O)=O)n1	1.28
COc1ccc(C2C(C#N)=C(N)Oc3n[nH]c(C)c32)cc1CSc1nc2ccccc2o1 (centres undefined)	0.23
CC(=NCCc1c(C)[nH]c2ccc(OC(F)(F)F)cc12)C1=C(O)CC(c2ccccc2)CC1=O (centres undefined)	0.84
COc1ccc(N/N=C(/C#N)S(=O)(=O)c2nsc(C)c2C#N)cc1	-5.8*
Cc1cc2c(cc1C)NC(c1ccc(O)cc1O)C1=C(CC(C)(C)CC1=O)N2 (centres undefined)	16.1
COc1ccc(C2C(C(=O)N3CCCC3)CC(=O)N2c2ccc(OC)cc2)cc1 (centres undefined)	-0.055
COc1cc(/C=C2\C(=O)NC(=S)N(c3ccccc3C)C2=O)cc([N+](=O)[O-])c1O	-5.96*
CCNC(=O)CC1Sc2ccc(C(F)(F)F)cc2NC1=O (centres undefined)	-0.37
S=c1[nH]nc(-c2ccccc2)n1/N=C/C=C/c1ccco1	-2.42
CCCN(CCC)S(=O)(=O)c1ccc(C(=O)Nc2ccc(F)cc2)cc1	-0.49
CC(C)c1ccc(C2=CC(=O)C=CC2=O)cc1	5.72
COc1ccc(CN2CCCCCC2)cc1	0.375
COc1cc(C=C2C(=O)NC(=O)NC2=O)ccc1OCc1ccc(C(=O)O)cc1	0.84
N#Cc1ccc(CSc2nc3ncccc3c(=O)n2Cc2ccccc2)cc1	-6.45*
O=C(Nc1cc(C(F)(F)F)ccc1Br)c1ccccc1F	-0.74
CCOC(=O)c1nc2ccccc2c(C)c1C	-0.98
CCN(C(=O)Cc1cccs1)c1ccccc1	-0.09
CC(C)(C)N1CC(OC(=O)c2ccc(Cl)cc2)C1	0.59
O=C(NN1S(=O)(=O)c2ccccc2S1(=O)=O)c1cscn1	-5.99*
N#CCC(=O)Nc1ccccc1Oc1ccccc1	0.165
Cc1ccc(NS(=O)(=O)c2ccccc2)c(NS(=O)(=O)c2ccccc2)c1	-0.3
SMILES	Ba CapD inh
Cc1cc(C=C2C(=O)CCCC2=O)c(C)n1-c1ccccc1	-0.495
CCOC(=O)c1ccccc1S(N)(=O)=O	0.335
O=C1NC(=S)NC(=O)C1=Cc1ccc(OCc2ccc(C(=O)O)cc2)c(Br)c1	-4.99*
CC1=NN(c2ccccc2)C(=O)C1	-0.89
CC(=O)Oc1ccccc1N(C(C)=O)S(=O)(=O)c1ccc(C)cc1	-0.385
Cc1ccc(-c2nc3ccccc3c(=O)o2)cc1	0.445
CCOC(=O)CC(=O)c1ccc([N+](=O)[O-])cc1	-0.145
CC(=O)Nc1ccc(-n2c(C)ccc2C)c(C(=O)O)c1	-4.82*
O=C1NC(=O)C(=Cc2ccc(OCc3ccc(C(=O)O)cc3)c(Br)c2)C(=O)N1	-0.22
O=C(O)c1cc(C=Nc2ccc(S(=O)(=O)NC3NC=CS3)cc2)c2c(c1)COCO2 (centres undefined)	-5.2*
CC1C/C(=C/c2ccco2)C(C)N(C)C1 (centres undefined)	-5.18*
Fc1ccccc1Nc1nc2nonc2n2nnnc12	16
CCNc1ccc([N+](=O)[O-])cc1	-4.51*
CNc1ccccc1C(N)=O	74.7
CCCCn1c(C)nc2ccc(S(N)(=O)=O)cc21	0.125
O=C(c1ccc2c(c1)OCO2)c1cc2ccc(O)cc2oc1=O	-3.87
CC(C)(C)C(=O)Nc1ncnc2sc3c(c12)CCCC3	-0.315
COc1cccc(N2CCN(C(=O)c3nn(C)c4c3COc3ccccc3-4)CC2)c1	0.095
CC(=O)Nc1ccc2c(c1)C(=O)N(C1CCCCC1)C2=O	27.7
Nc1c(C(=O)c2ccc(Br)cc2)sc2nc(-c3ccccn3)ccc12	0.09
CCCN1CCC(NCc2cccc(C(F)(F)F)c2)CC1	0.195
Cc1nnc2sc3c(n2c1=O)C(=O)N(c1ccc(I)cc1)C3=O	0.09
CCOc1ccc(NC(=O)CSc2nc3ccccc3n2S(=O)(=O)c2ccc(OC)cc2)cc1	0.205
O=c1oc(-c2cccs2)ns1	-8.91*
CCOC(=O)c1cccc(O)c1O	-2.7*
SMILES	Ba CapD inh
CSc1n[nH]c(NC(=O)Nc2ccccc2)c1S(=O)(=O)c1ccc(Cl)cc1	0.925
CCCCN(C)C(=O)c1oc(=O)c2ccccc2c1-c1ccc(C)cc1	2.21
Cc1cc(N2CCN(c3ccccn3)CC2)n2ncnc2n1	-0.31
CCOC(=O)C1=C(C)N=c2s/c(=C/c3ccc(N4CCOCC4)o3)c(=O)n2C1c1ccc(SC)cc1 (centres undefined)	-0.565
CCOC(=O)c1sc(NC(=O)COc2ccccc2)nc1-c1ccccc1	i
COc1ccccc1N(C(C)=O)S(=O)(=O)c1ccc(Cl)cc1	-4.7*
O=C(O)CCn1c2ccccc2c2cn[nH]c(=O)c21	-0.4
CCOC(=O)/C(C#N)=C/c1ccccc1	-0.28
COc1ccc(NC(=O)CN2CCCn3nc(C)cc32)cc1	-0.5
O=C(O)CC(C(=O)O)c1ccc(F)cc1 (centres undefined)	0.28
Cc1ccc(C)n1-c1ccccc1C(=O)O	-1
COC(C(=O)N/N=C/c1cc(Br)c(C)o1)c1ccccc1 (centres undefined)	-0.125
CC1=NN(c2ccc(Cl)c(C(=O)O)c2)C(=O)/C1=C/c1cn(Cc2ccccc2)c2ccccc12	-0.3
CCOC(=O)c1sc(COc2ccc(C3SCCS3)cc2)nc1C	9.87
CC(=O)Nc1ccc(NC(=O)c2ccccc2C(=O)O)cc1	-0.145
Cc1ccc(N2C(=O)/C(=C\c3ccc(-c4ccccc4C(=O)O)o3)C(=O)NC2=S)cc1	3
Cc1cccc(CN2C(=O)/C(=C\c3ccc(C(=O)NCc4cccnc4)cc3)Sc3ccccc32)c1	11.9
COc1ccc(NC(=O)CN2C(=O)c3ccccc3C2=O)cc1	-0.515

Screening data from PubChem.
